# Source: PubChem BioAssay (NCATS)
# Values joined by “and” are separate entries in the source; they are usually repeats but may differ in a detail not shown here. Equal entries are not always repeated. Results filed as inconclusive are left out. Where a call stands in place of a potency, no number is given. More than one record can exist for a structure, and the calls need not agree. Active and inactive are the calls of the source. Calls follow the shape of the dose curve; as a rule, active = well fitted curve in the direction sought with a large enough effect; inconclusive = small, poorly fitted or top-dose-only effect, or another doubt; inactive = no such curve, though single readings can be large; an effect the other way counts as inactive or inconclusive.
# How the values were obtained:
# HaCat [1] = assay: Cytotoxic Profiling of Annotated Libraries Using Quantitative High-Throughput Screening (AID 1296008); settings: Five cell lines viability, CellTiter-Glo ATP luminescence, 48-72 h; max response: stronger effect = lower value; also: nearly all actives have a fitted effect of over 60% in size
# How it was run: (§1)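 Compounds were pin-transferred onto cells and incubated 48 or 72 hr at 37 degree Celsius, 95% humidity. CellTiter-Glo was added, plates sat 10 min at room temperature, then ATP-coupled luminescence was imaged as the viability read-out.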
# KB-3-1 = assay: as above; settings: Five cell lines viability, CellTiter-Glo ATP luminescence, 48-72 h; max response: stronger effect = lower value
# How it was run: as §1
# NIH3T3 = assay: as above; settings: Five cell lines viability, CellTiter-Glo ATP luminescence, 48-72 h; max response: stronger effect = lower value
# How it was run: as §1
# MCC-13 = assay: qHTS assay to identify novel small-molecules to repurpose for Merkel cell carcinoma treatment (AID 1296009); settings: MCC and control cell lines, CellTiter-Glo viability, 72 h; series mostly up to 46 µM; also: nearly all actives have a fitted effect of over 60% in size
# How it was run: (§2)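 Viability readout: ATP luminescence (CellTiter-Glo) after 72 hr drug exposure at 37 degree celsius. Dose-response format was 8 points for NPC and 11 points for MIPE; data normalized to in-plate controls.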
# MKL-1 = assay: as above; settings: MCC and control cell lines, CellTiter-Glo viability, 72 h; series mostly up to 46 µM
# How it was run: as §2
# MKL-2 = assay: as above; settings: MCC and control cell lines, CellTiter-Glo viability, 72 h; series mostly up to 46 µM
# How it was run: as §2
# UISO = assay: as above; settings: MCC and control cell lines, CellTiter-Glo viability, 72 h; series mostly up to 46 µM
# How it was run: as §2
# WaGa = assay: as above; settings: MCC and control cell lines, CellTiter-Glo viability, 72 h; series mostly up to 46 µM
# How it was run: as §2
# C33A = assay: Primary qHTS to identify gynecologic anti-cancer compounds using libraries of approved drugs and bioactive compounds (AID 1345084); settings: Gynecologic cancer cell panel viability, ATPlite luminescence, 48 h; series mostly up to 57.5 µM; also: nearly all actives have a fitted effect of over 55% in size
# How it was run: (§3)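 Luminescence from the ATPlite ATP-monitoring reagent indicates viable cell number; lower signal means cytotoxicity. Cells received compound 16 h after seeding and were exposed for 48 h across five concentrations.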
# CAOV3 = assay: as above; settings: Gynecologic cancer cell panel viability, ATPlite luminescence, 48 h; series mostly up to 57.5 µM
# How it was run: as §3
# CASKI = assay: as above; settings: Gynecologic cancer cell panel viability, ATPlite luminescence, 48 h; series mostly up to 57.5 µM
# How it was run: as §3
# Es-2 = assay: as above; settings: Gynecologic cancer cell panel viability, ATPlite luminescence, 48 h; series mostly up to 57.5 µM
# How it was run: as §3
# HeLa = assay: as above; settings: Gynecologic cancer cell panel viability, ATPlite luminescence, 48 h; series mostly up to 57.5 µM
# How it was run: as §3
# Hek293T = assay: as above; settings: Gynecologic cancer cell panel viability, ATPlite luminescence, 48 h, control line for the selectivity index; series mostly up to 57.5 µM
# How it was run: as §3
# JEG-3 = assay: as above; settings: Gynecologic cancer cell panel viability, ATPlite luminescence, 48 h; series mostly up to 57.5 µM
# How it was run: as §3
# OV90 = assay: as above; settings: Gynecologic cancer cell panel viability, ATPlite luminescence, 48 h; series mostly up to 57.5 µM
# How it was run: as §3
# HACAT [2] = assay: qHTS assay to identify novel small-molecules to repurpose for Merkel cell carcinoma treatment (AID 1296009); settings: MCC and control cell lines, CellTiter-Glo viability, 72 h; at 44.8 µM (top of the series) unless noted; also: nearly all actives have a fitted effect of over 60% in size
# How it was run: as §2
# MCC-26 = assay: as above; settings: MCC and control cell lines, CellTiter-Glo viability, 72 h; series mostly up to 46 µM
# How it was run: as §2
# Potency is read from the fitted curve at half-maximal effect.
structure (smiles),measurement,setting,value
CCn1cc(C(=O)O)c(=O)c2cnc(N3CCCC3)nc21,max response,HaCat [1],-10.2% (inactive)
same,max response,KB-3-1,8.93% (inactive)
same,max response,NIH3T3,-2.06% (inactive)
same,"activity change, negative = cytotoxicity",MCC-13,5.05% [at 9.22 µM] (inactive)
same,"activity change, negative = cytotoxicity",MKL-1,1.32% [at 9.22 µM] (inactive)
same,"activity change, negative = cytotoxicity",MKL-2,14.9% [at 9.22 µM] (inactive)
same,"activity change, negative = cytotoxicity",UISO,12.1% [at 9.22 µM] (inactive)
same,"activity change, negative = cytotoxicity",WaGa,0.34% [at 9.22 µM] (inactive)
same,"activity change, negative = cytotoxicity",C33A,-2.2% [at 11.6 µM] (inactive)
same,"activity change, negative = cytotoxicity",CAOV3,-1.93% [at 11.6 µM] (inactive)
same,"activity change, negative = cytotoxicity",CASKI,15.2% [at 11.6 µM] (inactive)
same,"activity change, negative = cytotoxicity",Es-2,0.873% [at 11.6 µM] (inactive)
same,"activity change, negative = cytotoxicity",HeLa,-17.6% [at 11.6 µM] (inactive)
same,"activity change, negative = cytotoxicity",Hek293T,1.62% [at 11.6 µM] (inactive)
same,"activity change, negative = cytotoxicity",JEG-3,-0.757% [at 11.6 µM] (inactive)
same,"activity change, negative = cytotoxicity",OV90,-1.88% [at 11.6 µM] (inactive)
CN1CCN(CCCN2c3ccccc3Sc3ccc(S(=O)(=O)N(C)C)cc32)CC1,outcome,HaCat [1],inactive
same,max response,KB-3-1,-2.22% (inactive)
same,outcome,HACAT [2],inactive
same,Potency,MCC-13,inactive
same,Potency,MCC-26,inactive
same,Potency,UISO,inactive
same,Potency,C33A,inactive
same,Potency,CAOV3,inactive
same,Potency,CASKI,inactive
same,Potency,Es-2,inactive
same,Potency,HeLa,inactive
same,Potency,Hek293T,inactive
same,Potency,JEG-3,inactive
c1ccc(CNCCNCc2ccccc2)cc1,outcome,HaCat [1],inactive
same,max response,KB-3-1,-3.68% (inactive)
same,outcome,HACAT [2],inactive
same,Potency,MCC-13,inactive
same,Potency,MCC-26,inactive
same,Potency,MKL-1,inactive
same,Potency,UISO,inactive
same,Potency,WaGa,inactive
same,Potency,C33A,inactive
same,Potency,CAOV3,inactive
same,Potency,CASKI,inactive
same,Potency,Es-2,inactive
same,Potency,HeLa,inactive
same,Potency,Hek293T,inactive
same,Potency,JEG-3,inactive
same,Potency,OV90,inactive
C=C(CC)C(=O)c1ccc(OCC(=O)O)c(Cl)c1Cl,max response,HaCat [1],-11.5% (inactive)
same,max response,KB-3-1,-0.176% (inactive)
same,max response,NIH3T3,-16.2% (inactive)
same,Potency,MKL-1,8.41 µM (active)
same,Potency,MKL-2,15 µM (active)
same,Potency,WaGa,13.3 µM (active)
same,Potency,C33A,inactive
same,Potency,CAOV3,inactive
same,Potency,CASKI,inactive
same,Potency,Es-2,inactive
same,Potency,HeLa,inactive
same,Potency,JEG-3,inactive
same,Potency,OV90,inactive
CC(=O)O[C@H]1C[C@@H]2CC[C@@H]3[C@H](CC[C@@]4(C)[C@H]3C[C@H]([N+]3(C)CCCCC3)[C@@H]4OC(C)=O)[C@@]2(C)C[C@@H]1[N+]1(C)CCCCC1,max response,KB-3-1,1.63% (inactive)
CC(=O)Oc1ccc2c(c1)CC[C@@H]1[C@@H]2CC[C@]2(C)[C@@H](O)CC[C@@H]12,max response,HaCat [1],-1.57% (inactive)
same,max response,NIH3T3,2.78% (inactive)
same,Potency,MCC-13,inactive
same,Potency,MCC-26,inactive
same,Potency,C33A,inactive
same,Potency,CAOV3,inactive
same,Potency,CASKI,inactive
same,Potency,Es-2,inactive
same,Potency,HeLa,6.31 µM (active)
same,Potency,Hek293T,inactive
same,Potency,JEG-3,inactive
same,Potency,OV90,inactive
CCOc1ccc2nc3cc(N)ccc3c(N)c2c1,max response,HaCat [1],-2.56% (inactive)
same,max response,KB-3-1,-2.82% (inactive)
same,Potency,MCC-26,inactive
same,Potency,MKL-1,5.96 µM (active)
same,Potency,MKL-2,2.99 µM (active)
same,Potency,UISO,8.41 µM (active)
same,Potency,WaGa,2.11 µM (active)
same,Potency,CAOV3,12.6 µM (active)
same,Potency,Es-2,inactive
same,Potency,HeLa,inactive
O=C(OCC(O)CO)c1ccccc1Nc1ccnc2cc(Cl)ccc12 (stereo not drawn),max response,HaCat [1],-6.51% (inactive)
same,max response,KB-3-1,1.57% (inactive)
same,Potency,MCC-13,inactive
same,Potency,MCC-26,inactive
same,Potency,MKL-1,inactive
same,Potency,C33A,inactive
same,Potency,CAOV3,inactive
same,Potency,CASKI,inactive
same,Potency,Es-2,inactive
same,Potency,HeLa,inactive
same,Potency,Hek293T,inactive
same,Potency,JEG-3,inactive
same,Potency,OV90,inactive
CC(C)C[C@H]1C(=O)N2CCC[C@H]2[C@]2(O)O[C@](NC(=O)[C@@H]3C=C4c5cccc6[nH]c(Br)c(c56)C[C@H]4N(C)C3)(C(C)C)C(=O)N12,max response,KB-3-1,3.47% (inactive)
Clc1ccc2c(c1)CCc1cccnc1C2=C1CCNCC1,max response,HaCat [1],-1.5% (inactive)
same,max response,KB-3-1,-7.06% (inactive)
same,Potency,MCC-13,inactive
same,Potency,MCC-26,inactive
same,Potency,MKL-2,26.6 µM (active)
same,Potency,C33A,inactive
same,Potency,Es-2,inactive
same,Potency,HeLa,inactive
same,Potency,Hek293T,inactive
same,Potency,JEG-3,inactive
Oc1c(I)cc(Cl)c2cccnc12,outcome,HaCat [1],inactive
same,max response,KB-3-1,-8.86% (inactive)
same,outcome,HACAT [2],inactive
same,Potency,MKL-2,7.5 µM (active)
same,Potency,UISO,16.8 µM (active)
same,Potency,WaGa,23.7 µM (active)
same,Potency,CAOV3,inactive
same,Potency,CASKI,inactive
same,Potency,HeLa,inactive
same,Potency,JEG-3,inactive
CCCCCCCCCCCCCCCC[N+](C)(C)CC,Potency,HaCat [1],5.96 µM (active)
same,Potency,MKL-1,0.119 µM (active)
same,Potency,MKL-2,0.0473 µM (active)
same,Potency,UISO,0.668 µM (active)
same,Potency,WaGa,0.119 µM (active)
same,Potency,CASKI,8.91 µM (active)
same,Potency,Es-2,28.2 µM (active)
same,Potency,HeLa,28.2 µM (active)
same,Potency,OV90,22.4 µM (active)
CN(C(=O)CN(CCO)CC(=O)N(C)C(C)(C)Cc1ccccc1)C(C)(C)Cc1ccccc1,max response,HaCat [1],-0.203% (inactive)
same,max response,KB-3-1,-13.8% (inactive)
same,Potency,MCC-26,inactive
same,Potency,MKL-2,16.8 µM (active)
same,Potency,C33A,inactive
same,Potency,CASKI,inactive
same,Potency,Es-2,inactive
same,Potency,HeLa,inactive
same,Potency,Hek293T,inactive
same,Potency,JEG-3,inactive
same,Potency,OV90,inactive
CN(C/C=C/c1ccccc1)Cc1cccc2ccccc12,Potency,HaCat [1],21.1 µM (active)
same,max response,KB-3-1,4.5% (inactive)
same,Potency,MCC-13,inactive
same,Potency,MCC-26,inactive
same,Potency,MKL-1,inactive
same,Potency,MKL-2,inactive
same,Potency,WaGa,inactive
same,Potency,C33A,inactive
same,Potency,CAOV3,inactive
same,Potency,CASKI,inactive
same,Potency,Es-2,inactive
same,Potency,HeLa,inactive
same,Potency,JEG-3,inactive
same,Potency,OV90,inactive
CN1CCCC(CC2c3ccccc3Sc3ccccc32)C1 (stereo not drawn),max response,HaCat [1],2.06% (inactive)
same,max response,KB-3-1,7.2% (inactive)
same,Potency,MCC-26,inactive
same,Potency,MKL-2,23.7 µM (active)
same,Potency,UISO,23.7 µM (active)
same,Potency,CASKI,inactive
same,Potency,Es-2,inactive
same,Potency,HeLa,inactive
same,Potency,Hek293T,inactive
same,Potency,JEG-3,inactive
CN(C)CCCOc1nn(Cc2ccccc2)c2ccccc12,max response,HaCat [1],3.55% (inactive)
same,max response,KB-3-1,-14.4% (inactive) and -24.2% (inactive)
same,Potency,MCC-13,inactive
same,Potency,MCC-26,inactive
same,Potency,MKL-1,inactive
same,Potency,C33A,inactive
same,Potency,CASKI,inactive
same,Potency,Es-2,inactive
same,Potency,HeLa,inactive
same,Potency,Hek293T,inactive
same,Potency,JEG-3,inactive
same,Potency,OV90,14.1 µM (active) and inactive
CN=C(NC#N)NCCSCc1csc(N=C(N)N)n1,max response,HaCat [1],3.38% (inactive)
same,max response,NIH3T3,4.93% (inactive)
same,Potency,MCC-13,inactive
same,Potency,MCC-26,inactive
same,Potency,MKL-1,inactive
same,Potency,MKL-2,inactive
same,Potency,UISO,inactive
same,Potency,WaGa,inactive
same,Potency,C33A,inactive
same,Potency,CAOV3,inactive
same,Potency,CASKI,inactive
same,Potency,Es-2,inactive
same,Potency,HeLa,inactive
same,Potency,JEG-3,inactive
same,Potency,OV90,inactive
CCCOC(C(=O)OC1CCN(C)CC1)(c1ccccc1)c1ccccc1,max response,HaCat [1],-26.2% (inactive)
same,max response,NIH3T3,4.34% (inactive)
same,Potency,MCC-13,inactive
same,Potency,MCC-26,inactive
same,Potency,MKL-1,inactive
same,Potency,UISO,inactive
same,Potency,C33A,inactive
same,Potency,CASKI,inactive
same,Potency,Es-2,inactive
same,Potency,HeLa,inactive
same,Potency,Hek293T,inactive
same,Potency,JEG-3,inactive
